The list is not random: actives were taken first. Their share in the collection is about 2.4%.
D2 ag-1 – Beta-Arrestin HTS for Positive Allosteric Modulators of the Human D2 Dopamine Receptor: Agonists | D(2) dopamine receptor (Homo sapiens), P14416 | DiscoveRx PathHunter D2 beta-arrestin, luminescence, 90 min; 100% = 57 uM dopamine signal | activation, % (test concentration not listed) | actives 0.084% (n = 360,000) | AID 624465, 2012; in the data active = activation above about 40%
Target sequence (P14416 whole entry, looked up): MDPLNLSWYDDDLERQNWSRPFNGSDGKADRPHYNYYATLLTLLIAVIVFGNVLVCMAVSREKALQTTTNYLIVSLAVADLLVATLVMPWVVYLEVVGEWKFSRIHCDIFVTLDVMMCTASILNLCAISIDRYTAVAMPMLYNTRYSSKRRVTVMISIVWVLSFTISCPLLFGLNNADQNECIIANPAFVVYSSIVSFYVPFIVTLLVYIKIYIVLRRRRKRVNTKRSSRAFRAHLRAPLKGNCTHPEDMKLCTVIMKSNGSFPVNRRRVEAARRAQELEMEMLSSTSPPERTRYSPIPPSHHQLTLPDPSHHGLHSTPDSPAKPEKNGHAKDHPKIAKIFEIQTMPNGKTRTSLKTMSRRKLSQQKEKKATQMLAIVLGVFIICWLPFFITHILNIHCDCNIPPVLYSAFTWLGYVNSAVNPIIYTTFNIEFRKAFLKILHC
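DiscoveRx PathHunter D2 beta-arrestin cells (2,100/well) attached overnight, then compound-stimulated 90 min at 37 C in HBSS/10 mM HEPES/0.1% Tween-20 buffer; beta-galactosidase complementation read by luminescence after 1 h at ambient temperature. Dopamine 57 uM final (EC100) as control.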
D2 ag-2 – HTS Assay for Allosteric Agonists of the Human D2 Dopamine Receptor: Primary Screen for Agonists; HEK293 T-REx D2 cells, calcium flux agonist mode; D(2) dopamine receptor (Homo sapiens), P14416; AID 485358, 2010; actives 0.53% (n = 340,000); activation, % at 2 µM;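 active = activation over 3 SD above normal in the single-dose calcium agonist read, cut at about 30% in these data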; also: 0% is about no effect
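In this primary screen, compounds producing a positive calcium signal within 180 s of addition to tetracycline-induced, force-coupled HEK293 Trex D2 cells are flagged; cells are dye-loaded with a no-wash calcium kit beforehand.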
D2 PAM-1 – Beta-Arrestin HTS for Positive Allosteric Modulators of the Human D2 Dopamine Receptor: Potentiators. D(2) dopamine receptor (Homo sapiens), P14416. DiscoveRx D2 beta-arrestin cells, luminescence, 90 min; 100% = 57 uM dopamine signal. potentiation, % (no concentration beside the values). actives 0.23% (n = 360,000). AID 624464, 2012; in the data active = potentiation above about 50%
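PathHunter beta-arrestin assay in DiscoveRx D2 cells. Compounds were added with an EC20 of dopamine (50 nM final) for 90 min at 37 deg C. Luminescence was read 1 h after detection reagent, with 57 uM dopamine as the EC100 control.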
D2 antag – HTS Assay for Allosteric Antagonists of the Human D2 Dopamine Receptor: Primary Screen for Antagonists | HEK293 TREx D2 cells, calcium flux, dopamine EC80 | actives 2% (n = 340,000) | D(2) dopamine receptor (Homo sapiens), P14416 | AID 485344, 2010 | inhibition, % at 10 µM; in the data active = inhibition above about 30%; inactive = below that, where a call was filed; also: 0% is about no effect
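Overnight-induced (tetracycline, 30 C) HEK293 T-REx cells carrying force-coupled D2 receive a no-wash calcium dye, then compound, then EC80 dopamine at 180 s; signals are read kinetically throughout.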
D2 PAM-2 – HTS Assay for Positive Allosteric Modulators of the Human D2 Dopamine Receptor: Primary Screen for Potentiators; actives 0.34% (n = 340,000); AID 485347, 2010; HEK293 T-REx D2, calcium flux, EC20 dopamine potentiation; potentiation, % at 10 µM;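 active = potentiation over 3 SD above the plate norm, cut at about 30% in these data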; also: 0% is about no effect
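Tetracycline-induced Hek293 Trex D2 cells, force-coupled to calcium, loaded with no-wash calcium dye. Compound added with 180 s kinetic read for agonism, then EC20 dopamine and a further 180 s read for potentiation.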
B2AR arrestin – qHTS assay of beta-arrestin-biased ligands of beta2-adrenergic receptor; actives 0.02% (n = 330,000); Potency, µM (top dose mostly 46.1 µM), inactives show at the highest dose activation, hits mostly activators; beta-arrestin recruitment to beta2AR, cell-based reporter; active = well fitted activation curve with a large enough effect;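 also: potency is read from the fitted curve at half-maximal effect; 0% = DMSO controls and full agonism = EC100 isoproterenol or metaproterenol; nearly all actives have a fitted effect of over 65% in size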
* hit, by the source's call; u = inconclusive; x = no result shown.

SMILES	D2 ag-1	D2 ag-2	D2 PAM-1	D2 antag	D2 PAM-2	B2AR arrestin
COC(=O)c1ccc(CN2CCc3ccc(NC(=O)c4ccncc4)cc3C2)cc1	3.0	1.4	-36.9	34.6*	-12.9	-0.5%
O=S(=O)(NCC1CCN(Cc2ccccc2)CC1)c1ccccc1C(F)(F)F	0.8	1.2	-19.6	53.9*	-25.2	-0.4%
COc1cc(CN(CCc2c(C)[nH]c3ccc(C)cc23)C(=S)NC(C)(C)C)cc(OC)c1OC	-6.8	0.0	11.8	1.0	-8.2	0.0%
COc1ccc2ncc(S(=O)(=O)c3ccccc3)c(N3CCN(c4ccccc4)CC3)c2c1	-2.7	0.5	-15.3	-0.9	1.0	0.1%
C/C(Cn1nnc([N+](=O)[O-])n1)=N\NC(=O)c1ccccc1	6.8	0.7	58.8*	-7.3	1.9	0.0%
CCOC(=O)C1(Cc2ccccc2)CCN(Cc2nccn2CC)CC1	-3.5	0.4	-3.5	65.2*	3.9	3.7%
CCOCCCNC(=O)C1CCN(S(=O)(=O)N(CC(C)C)CC(C)C)CC1	-0.3	-1.5	-9.2	-2.2	-9.0	3.9%
O=C(CCN1CCN(Cc2ccccc2)CC1)NNC(=O)Cc1ccc(Cl)c(Cl)c1	-2.1	-0.2	-38.9	5.5	-2.9	-0.4%
O=C(CCc1ccc(Oc2cc([N+](=O)[O-])cc([N+](=O)[O-])c2)cc1)N1CCCCCC1	u	-0.9	75.1*	37.5*	-5.3	-0.6%
CCOC(=O)N1CCN(C(=O)COc2ccc3ccccc3c2Br)CC1	-0.5	-0.4	-7.7	-0.1	-5.5	-0.2%
O=C(NCCN1C(=O)S/C(=C\c2ccccc2)C1=O)C1CCN(S(=O)(=O)c2cccs2)CC1	-2.3	1.3	-9.0	33.4*	-10.5	-0.5%
CC1CCN(CCOCCOc2ccccc2-c2ccccc2)CC1	-2.6	-0.1	-45.0	55.8*	-27.1	-0.4%
CC(=O)NCCc1nc2cc(NC(=O)c3ccc(Cl)cc3)ccc2n1C	-1.3	0.4	-8.3	-7.0	1.9	-0.5%
COc1ccccc1N1CCN(CCCCNC(=O)c2ccc3ccccc3c2)CC1	x	x	x	75.4*	x	0.4%
O=C(CSc1nc2ccccc2o1)Nc1nc(-c2ccccc2)cs1	-2.6	-0.6	-12.6	30.0*	-21.2	-0.6%
COc1cccc(CC2(CO)CCCN(Cc3ccccc3Cl)C2)c1 (centres undefined)	-2.4	-1.4	-0.1	-14.9	-4.9	-0.2%
O=C(O)c1ccc(Cl)c(NC(=S)NC(=O)c2cccc(COc3ccccc3)c2)c1	2.0	-0.6	-3.7	36.0*	12.5	-0.2%
O=C(Nc1ccccc1)/C(=C/c1ccccc1)NC(=O)c1ccco1	3.5	1.5	13.9	30.1*	3.1	0.3%
CS(=O)(=O)NNC(=O)c1csc(Cc2c(Cl)sc3ccc(Cl)cc23)n1	-19.7	0.2	-7.7	-11.1	-1.3	-0.4%
CCOC(=O)C1(CCc2ccccc2)CCN(Cc2cnc(N(C)C)s2)CC1	0.9	8.6	-15.9	50.5*	-20.2	0.2%
COc1ccc(N(CC(=O)Nc2ccc3c(c2)OCO3)S(=O)(=O)c2c(C)nn(C)c2C)cc1	-4.6	0.7	-10.7	-1.4	-12.2	0.2%
COc1ccc(C(CNC(=O)C(C)(C)Oc2ccc(Cl)cc2)N2CCCCC2)cc1 (centres undefined)	-2.9	-0.8	-45.1	86.1*	-29.7	-0.3%
COc1ccc(C)cc1NC(=O)NC1CCN(Cc2ccccc2)CC1	-0.2	0.9	-20.1	75.1*	-25.5	0.0%
COc1ccc(NC(=O)COc2ccc(-n3cnnn3)cc2)cc1OC	-1.6	0.3	-0.4	11.2	-12.9	-0.1%
CC(C)C[C@H](NC(=O)C1(c2ccccc2)CCN(C(=O)OC(C)(C)C)CC1)C(=O)N1CCC[C@H]1C(=O)O	2.2	-0.2	-5.8	0.8	6.0	0.5%
SMILES	D2 ag-1	D2 ag-2	D2 PAM-1	D2 antag	D2 PAM-2	B2AR arrestin
Cc1nc(NS(=O)(=O)c2ccccc2)sc1NC(=O)Nc1ccccc1	u	-1.0	0.6	55.3*	-10.5	0.2%
N#CC(C#N)=CC1=C2OC(c3ccccc3)=CC(c3ccccc3)=C2CCC1	-1.9	-0.1	-0.6	-15.5	-18.8	-1.8%
COc1cc(NC(=O)CCC(=O)Nc2ccc3nc(N4CCOCC4)cc(C)c3c2)cc(OC)c1OC	-4.2	-0.9	-10.4	30.9*	-20.3	0.0%
CC(=O)c1ccc2noc(-c3ccc(Cl)cc3)c2c1	u	-0.6	u	-15.7	-2.6	0.1%
Cc1ccc(NC(=O)C2CCCN(c3ncnc4c3nc3n4CCCCC3)C2)cc1Cl (centres undefined)	-2.5	-0.4	-15.4	33.1*	-9.2	0.4%
Cc1nnc(SCC(=O)NCCN2C(=O)CSC2=O)n1-c1ccccc1	0.1	0.3	3.6	46.7*	4.9	0.2%
CCC(=O)c1ccccc1OCCN1CCN(CC)CC1	1.3	-0.8	-12.7	37.5*	-20.4	-0.3%
COc1ccc2nc(SCC(=O)N3CCNC3=O)[nH]c2c1	-1.7	0.5	-5.9	43.9*	6.4	9.3%
COc1ccc(Cn2c(N)c(C#N)c3nc4ccccc4nc32)cc1	-1.7	1.0	-12.4	-20.7	-0.3	0.0%
COc1ccc(S(=O)(=O)N2CCCC2CNC(=O)C(=O)NC2CCCC2)cc1 (centres undefined)	-1.4	x	4.5	x	x	x
CCc1ccc(OCC(=O)NNC(=O)c2ccc(NC(=O)C3CC3)cc2)cc1	2.7	-0.2	-14.3	30.5*	5.8	-0.3%
COc1ccc(Cn2c(SCc3ccc(C(=O)NCc4cccs4)cc3)nc3cccnc32)cc1	x	0.5	x	x	-3.9	x
COc1ccc(F)cc1C(=O)C1CCCN(C(=O)C2=C(C)OCCO2)C1 (centres undefined)	-3.3	x	-2.9	x	-8.9	-0.8%
CC(C)NC(=O)CN1C(=O)C(C)(C)Oc2ccc(C(=O)NC3CCCCC3)cc21	-4.8	-0.1	-16.5	31.5*	-24.0	-0.1%
COc1ccc(C(CNC(=O)c2ccco2)N2CCCC2)cc1 (centres undefined)	-3.5	0.8	-16.7	0.1	-6.3	0.4%
Cc1cc(S(=O)(=O)NC(C)C)ccc1OCC(=O)N1CCOCC1	-2.1	0.1	-8.3	-9.9	-1.3	-0.2%
CN=C1CC(C)(C)CC(=O)/C1=C(/O)CCCN1C(=O)c2ccccc2C1=O	-3.1	-0.3	-2.0	7.9	-10.5	-0.2%
Cc1nc2ccc(S(=O)(=O)NC(C(=O)NCc3ccco3)C(C)C)cc2s1 (centres undefined)	-6.8	0.7	-2.4	31.5*	14.8	-0.3%
Cc1ccccc1NC1=C/C(=N\S(=O)(=O)c2ccc(C(=O)O)cc2)c2ccccc2C1=O	10.4	0.1	18.2	-4.4	10.4	-0.3%
CCOc1ccccc1N1CC(C(=O)NCCc2ccc(S(N)(=O)=O)cc2)CC1=O (centres undefined)	-3.6	0.2	-3.3	-4.1	-6.2	0.4%
CCOC(=O)C1CCN(C/C=C/c2ccccc2[N+](=O)[O-])CC1	1.5	-0.7	-13.3	48.4*	-12.4	-0.6%
CCCCn1c(=O)n(Cc2cccc(F)c2)c(=O)c2c1ncn2Cc1ccco1	-0.5	2.9	23.8	7.3	x	-0.8%
COCCN(C(=O)COC(=O)/C=C/c1ccc(C(F)(F)F)cc1)c1c(N)n(Cc2ccccc2)c(=O)[nH]c1=O	-4.4	0.6	-8.8	45.3*	-5.8	0.1%
OC(CNc1ccccc1)Cn1ccc2ccccc21 (centres undefined)	4.6	1.1	-3.7	-4.1	-1.8	0.5%

Assay outcomes: PubChem BioAssay, National Center for Advancing Translational Sciences (NCATS)
